# Experimental data as given in PubChem BioAssay AID1851 (National Center for Advancing Translational Sciences (NCATS), 2009).
# “And” between values parts separate entries of the source, which are not always exact repeats. Equal entries are not always repeated. Out of some 16,000 compounds screened, about 5,100 (32%) were called active. Another 25% or so got no clear call; they are omitted. The call rests on the fitted dose curve; in most records, active means well fitted curve in the direction sought with a large enough effect; inconclusive means small, poorly fitted or top-dose-only effect, or effect the other way; inactive means no such curve, though single readings can be large or run the other way. Some of the results follow.
# Target: Cytochrome P450 3A4 (Homo sapiens) (UniProt P08684)
# Sequence (P08684 whole entry, looked up): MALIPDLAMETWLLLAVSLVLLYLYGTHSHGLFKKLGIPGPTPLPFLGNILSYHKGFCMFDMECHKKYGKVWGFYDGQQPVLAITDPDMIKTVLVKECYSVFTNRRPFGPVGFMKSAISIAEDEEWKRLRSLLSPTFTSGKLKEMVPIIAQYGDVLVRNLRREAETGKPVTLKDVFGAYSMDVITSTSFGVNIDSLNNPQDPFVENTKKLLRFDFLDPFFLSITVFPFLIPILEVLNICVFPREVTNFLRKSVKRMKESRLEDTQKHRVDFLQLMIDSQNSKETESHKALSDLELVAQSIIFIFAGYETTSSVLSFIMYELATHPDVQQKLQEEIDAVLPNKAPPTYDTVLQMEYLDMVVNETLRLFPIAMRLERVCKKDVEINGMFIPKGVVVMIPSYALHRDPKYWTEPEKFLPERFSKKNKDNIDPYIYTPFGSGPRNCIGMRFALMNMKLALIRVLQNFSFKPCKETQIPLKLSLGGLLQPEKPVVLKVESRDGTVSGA
# Assay: Cytochrome panel assay with activity outcomes
# Settings: recombinant CYP, pro-luciferin dealkylation, luminescence, p450-cyp3a4; series mostly up to 57.1 µM; activity, negative = inhibition: at the top concentration
# On the % scale 0 is the no-effect control and ±100 the full control effect.
Compound,"activity, negative = inhibition",AC50
CC1(C)[C@@H]2CC[C@]1(C)CN(CCC[N+](C)(C)C)C2,12.3% [at 11.4 µM] (inactive),
NC(=O)CI,,0.0631 µM (active)
C=CCN1C[C@H](C)N([C@H](c2ccc(C(=O)N(CC)CC)cc2)c2cccc(O)c2)C[C@H]1C,,12.6 µM (active)
CN(N=O)c1cc(O)ccc1O,-16.5% (inactive),
CCCCn1c(N)c(C(=O)NCc2cccs2)c2nc3ccccc3nc21,-29.4% [at 2.29 µM] (inactive),
CCN1CCN(Cc2cc(OC)c(OC)cc2[N+](=O)[O-])CC1,16.1% (inactive),
NC(=O)CN1C[C@@H](O)CC1=O,-2.79% (inactive),
COc1cc(CCN)ccc1O,-4.42% (inactive),
CCCC[N+]1(C)[C@@H]2CC(OC(=O)[C@@H](CO)c3ccccc3)C[C@H]1[C@H]1O[C@H]12 (stereo partly specified),-9.71% (inactive),
CC[N+](CC)(CC)CCOc1cccc(OCC[N+](CC)(CC)CC)c1OCC[N+](CC)(CC)CC,inactive,
CNCCc1c[nH]c2ccc(O)cc12,-6.65% (inactive),
CN(CCc1ccc(Cl)c(Cl)c1)[C@H]1CCCC[C@H]1N1CCCC1,,12.6 µM (active)
CCN1CCN(S(=O)(=O)c2ccc(Cl)nc2)CC1,-12.9% (inactive),
CO[C@@H](C)[C@](O)(C(=O)OCC1=CCN2CC[C@@H](O)[C@H]12)C(C)C,-1.31% [at 25.6 µM] (inactive),
CNCCc1ccc(O)c(O)c1,-18.3% (inactive),
O=C(Cc1ccc(Cl)c(Cl)c1)N1CCCC[C@H]1CN1CCCC1,,15.8 µM (active) and 7.94 µM (active)
CSCC[C@@H](N)P(C)(=O)O,-8.04% [at 11.4 µM] (inactive),
Cc1ccccc1-c1nc(CS(=O)CC(=O)N2CCC3(CC2)OCCO3)c(C)o1 (stereo unspecified),18.8% (inactive),
COC(=O)C[C@](O)(CCCC(C)(C)O)C(=O)O[C@@H]1C(OC)=C[C@]23CCCN2CCc2cc4c(cc2[C@H]13)OCO4,,12.6 µM (active)
COCCCn1c(N)c(C(=O)Nc2sc3c(c2C(=O)OC)CCCC3)c2nc3ccccc3nc21,,15.8 µM (active)
O=P(O)(O)C(Cl)(Cl)P(=O)(O)O,7.29% (inactive),
CC(C)c1ccc2c(c1)c(SC(C)(C)C)c(CC(C)(C)C(=O)O)n2Cc1ccc(Cl)cc1,,20 µM (active)
C[C@@]12CC[C@H]3[C@H](CC=C4C[C@@H](O)CC[C@@]43C)[C@@H]1CC[C@@H]2N(CCO)CCO,12.7% [at 11.4 µM] (inactive),

Compound,"activity, negative = inhibition",AC50
Cc1cccc(N2C(=O)NC(=O)/C(=C\c3cnn(-c4ccccc4)c3)C2=O)c1,8.31% [at 2.29 µM] (inactive),
CCNC(=S)NC1CC2CCCC(C1)N2Cc1ccco1 (stereo unspecified),-6.93% [at 2.29 µM] (inactive),
N=C(N)n1cc(/C=N\N=C(N)N)cn1,-16.6% [at 11.4 µM] (inactive),
CCCN(CCC)[C@@H]1CCc2c(OC)cccc2[C@@H]1C,-4.58% (inactive),
C[C@@H]1O[C@@H](O[C@H]2C[C@@H](O)[C@]3(CO)[C@@H]4[C@@H](O)C[C@]5(C)[C@H]([C@@H]6COC(=O)C6)CC[C@@]5(O)[C@H]4CC[C@@]3(O)C2)[C@H](O)[C@H](O)[C@@H]1O,-2.34% (inactive),
O=C(O)C[O][Sb][O]CC(=O)O,-1.8% [at 11.4 µM] (inactive),
COc1c2c(cc3c1OCO3)CCN(C)C2,-16.8% [at 25.6 µM] (inactive),
C[N+]1([O-])[C@@H]2CC[C@H]1CC(OC(=O)[C@@H](CO)c1ccccc1)C2 (stereo partly specified),-4.21% [at 25.6 µM] (inactive),
CC(Oc1ccc(-c2ccccc2)cc1)C(=O)O (stereo unspecified),4.5% [at 11.4 µM] (inactive),
N[C@@H](CCCP(=O)(O)O)C(=O)O,-6.54% (inactive),
CCCc1cc2c(n1Cc1cccc(Cl)c1)C(C)C1CN(C(=O)c3ccccc3)C(C)(C(=O)OC)C21 (stereo unspecified),,5.01 µM (active)
O=P(O)(O)CCP(=O)(O)O,6.5% [at 11.4 µM] (inactive),
Oc1ccc([C@H](O)[C@@H]2CCCCN2)cc1O,-7.28% [at 11.4 µM] (inactive),
Cc1ccc(-c2nc3ccccc3c(=O)n2-c2ncccc2C)cc1,-6.07% [at 2.29 µM] (inactive),
c1ccc(CCN2CCOCC2)nc1,-6.24% [at 11.4 µM] (inactive),
O=C(Nc1cccc(F)c1)N1CC2(CCNCC2)C1,-2.67% (inactive),
O=C(CCN1CC2CCC(CC2)C1)c1cccs1,-19.3% [at 11.4 µM] (inactive),
C[N+]1(C)[C@@H]2CC(OC(=O)[C@@H](CO)c3ccccc3)C[C@@H]1[C@H]1O[C@H]12 (stereo partly specified),2.59% [at 11.4 µM] (inactive),
O=C(O)[C@H]1C[C@@H]1[C@H](NP(=O)(c1ccccc1)c1ccccc1)c1ccccc1,-25.2% (inactive),
CC(=O)OCC(=O)[C@@H]1CC[C@H]2[C@H]3CC[C@H]4C[C@@H](O)CC[C@]4(C)[C@@H]3C(=O)C[C@@]12C,inactive,
CCCCCC[C@H]1C(=O)O[C@H](C)[C@H](NC(=O)c2cccc(NC=O)c2O)C(=O)O[C@@H](C)[C@H]1OC(=O)CC(C)C,,5.01 µM (active)
COc1cc2cc(c1Cl)N(C)C(=O)C[C@H](OC(=O)C(C)C)[C@]1(C)O[C@@H]1[C@@H](C)[C@H]1C[C@](O)(NC(=O)O1)[C@@H](OC)/C=C\C=C(\C)C2,-29.4% [at 11.4 µM] (inactive),
Cc1ccc(OP(=O)(Oc2ccc(C)cc2)N2C=Cc3ccccc3[C@H]2C#N)cc1,,2.51 µM (active)

Compound,"activity, negative = inhibition",AC50
COc1ccc(OCC(=O)Nc2ccc(Cl)cc2C(=O)c2ccccc2)cc1,,2.24 µM (active)
C(=C/c1ccccc1)/CN1CCN(CCOC(c2ccccc2)c2ccccc2)CC1,-20.7% (inactive),
O=C1N[C@@]2(CN3CCC2CC3)C(=O)N1CN(Cc1ccccc1)c1ccccc1,1.78% [at 11.4 µM] (inactive),
COc1ccc2c(c1)[C@]13CCCC[C@@H]1[C@H](C2)NCC3,,15.8 µM (active)
CCN1CCN(c2ccc(NC(=O)C(C)C)cc2Cl)CC1,2.04% (inactive),
C[C@@]12CC[C@H]3[C@@H](CC=C4C[C@H](OS(=O)(=O)O)CC[C@]43C)[C@H]1CCC2=O,-14.9% (inactive),
CC1=C(O)C(=O)[C@H]2O[C@@H]2C1=O,-6.84% (inactive),
CC(C)COC(=O)OCN1C(=O)CN(CCN2CC(=O)N(COC(=O)OCC(C)C)C(=O)C2)CC1=O,,25.1 µM (active)
CC1(C)N=C(N)N=C(N)N1c1cccc(C(=O)Nc2ccc(S(=O)(=O)F)cc2)c1,17.5% [at 11.4 µM] (inactive),
C[C@@H]1O[C@H](C[N+](C)(C)C)CS1,-2.37% (inactive),
O=P(O)(O)c1ccccc1 (tested in a mixture with another compound),-7.35% [at 11.4 µM] (inactive),
O=C(COc1ccc2ccccc2c1)N1CCN(CC2CC3C=CC2C3)CC1 (stereo unspecified),,12.6 µM (active)
O=C(O)c1ccccc1Nc1cccc(C(F)(F)F)c1,-0.956% [at 25.6 µM] (inactive),
CO[C@H]1[C@H](O)[C@H](O[C@@H]2[C@H](Oc3cccc4c(O)c5c(=O)oc6ccc(C)c7c(=O)oc(c34)c5c67)O[C@@H](C)[C@H](O)[C@H]2O)O[C@@H](C)[C@@H]1O,-7.43% [at 11.4 µM] (inactive),
CN1CCN(c2cc(N3CCCC3)c([N+](=O)[O-])cc2F)CC1,-9.54% (inactive),
C[C@](N)(CCP(=O)(O)O)C(=O)O,-14.5% (inactive),
c1ccc2c(N3CCNCC3)cccc2c1,-7.57% (inactive),
CCCCc1nc2ccccc2c(=O)n1-c1ccc(Cl)cc1[N+](=O)[O-],15.8% (inactive),
NC[C@@H](O)CSP(=O)(O)O,2.73% [at 11.4 µM] (inactive),
CCNC(=O)[C@@H]1O[C@@H](n2cnc3c(N)ncnc32)[C@H](O)[C@H]1O,4.5% (inactive),
FC(F)(F)c1nc2ccc(SSc3ccc4nc(C(F)(F)F)[nH]c4c3)cc2[nH]1,4.91% [at 11.4 µM] (inactive),
Cc1cccc(NC(=S)NC2CC3CCCC(C2)N3Cc2cccs2)c1 (stereo unspecified),-1.32% [at 2.29 µM] (inactive),
CC(=O)OC1N=C(c2ccccc2)c2cc(Br)ccc2N(C)C1=O (stereo unspecified),-28.2% (inactive),

Compound,"activity, negative = inhibition",AC50
CN1CCCC2(CCN(C(=O)c3ccncc3)CC2)C1,-21.7% (inactive),
N[C@@H](CP(=O)(O)O)C(=O)O,-3.52% [at 11.4 µM] (inactive),
C[N+](C)(C)[C@H](Cc1c[nH]c(=S)[nH]1)C(=O)O,-1.29% [at 11.4 µM] (inactive),
CC(C)CN1CC2(CCN(C(=O)Oc3ccccc3)CC2)C1,-5.86% (inactive),
CC(C)c1ccc(C(O)(C(=O)O)c2ccc(C(C)C)cc2)cc1,19.4% [at 11.4 µM] (inactive),
CN1C2C=C3C(C#N)=C(N)C(C#N)(C#N)[C@H](c4c(F)cccc4F)[C@H]3C1CC2 (stereo partly specified),,4.47 µM (active)
C[C@@H]1O[C@@H](O[C@H]2C[C@@H](O)[C@@]3(CO)[C@H]4[C@H](O)C[C@]5(C)[C@@H](C6=CC(=O)OC6)CC[C@]5(O)[C@H]4CC[C@@]3(O)C2)[C@@H](O)[C@H](O)[C@H]1O,10.6% [at 11.4 µM] (inactive),
Cc1noc(C)c1C(=O)N1CCC2(CCCN(CC(C)C)C2)CC1,-15.7% (inactive),
O=C(Oc1ccc([N+](=O)[O-])cc1)N1CCC(N2CCCCC2)CC1,-28.2% (inactive),
CN(C)C(=O)Oc1cc(OC(=O)N(C)C)cc([C@@H](O)CNC(C)(C)C)c1,0.065% [at 25.6 µM] (inactive),
COc1cc2c(cc1OC)[C@@H]1C(=O)c3ccc4c(c3O[C@@H]1CO2)C=CC(C)(C)O4,,15.8 µM (active)
COC1=CC(=O)O[C@@H](/C=C\c2ccccc2)C1,4.42% [at 25.6 µM] (inactive),
c1csc(CN2CC3(CCNCC3)C2)n1,-12.1% (inactive),
NP(N)(=O)NC(=O)c1ccc(F)cc1,-7.05% (inactive),
N[C@@H](Cn1cc(I)c(=O)[nH]c1=O)C(=O)O,-21.8% (inactive),
CNCCCc1ccccc1,-2% (inactive),
CC(C)(c1ccc(OC[C@@H]2CO2)cc1)c1ccc(OC[C@H]2CO2)cc1,-15.7% (inactive),
CC(C)[N+](C)(CCC(C(N)=O)(c1ccccc1)c1ccccc1)C(C)C,-24.2% [at 25.6 µM] (inactive),
c1cc(CN2CC3(CCNCC3)C2)ccn1,-30.5% (inactive),
NC(=NCCc1ccc(I)cc1)SCCCc1cnc[nH]1,,0.794 µM (active)
CN1[C@@H](CC(=O)c2ccccc2)CCC[C@@H]1C[C@@H](O)c1ccccc1,-5.81% [at 25.6 µM] (inactive),
O=C(Nc1ccc(F)cc1F)c1cccnc1Oc1cccc(C(F)(F)F)c1,-19.7% (inactive),
